The source of these data is ChEMBL document CHEMBL3433997, “St. Jude Leishmania screening dataset” (2016).

For the assay, the target named is Solute carrier family 2, facilitated glucose transporter member 1 (Homo sapiens) (UniProt P11166). As to the kind of experiment: ST_JUDE_LEISH: Cytotoxicity at 2uM final concentration against transgenic Leishmania Mexicana promastigotes LmGLUT1 that are glucose transport deficient and complemented with the human glucose transporter GLUT1. Activity is measured by DNA content using SYBR green in vitro. In kind it is functional.
Solute carrier family 2, facilitated glucose transporter member 1 (Homo sapiens), sequence (P11166 whole entry): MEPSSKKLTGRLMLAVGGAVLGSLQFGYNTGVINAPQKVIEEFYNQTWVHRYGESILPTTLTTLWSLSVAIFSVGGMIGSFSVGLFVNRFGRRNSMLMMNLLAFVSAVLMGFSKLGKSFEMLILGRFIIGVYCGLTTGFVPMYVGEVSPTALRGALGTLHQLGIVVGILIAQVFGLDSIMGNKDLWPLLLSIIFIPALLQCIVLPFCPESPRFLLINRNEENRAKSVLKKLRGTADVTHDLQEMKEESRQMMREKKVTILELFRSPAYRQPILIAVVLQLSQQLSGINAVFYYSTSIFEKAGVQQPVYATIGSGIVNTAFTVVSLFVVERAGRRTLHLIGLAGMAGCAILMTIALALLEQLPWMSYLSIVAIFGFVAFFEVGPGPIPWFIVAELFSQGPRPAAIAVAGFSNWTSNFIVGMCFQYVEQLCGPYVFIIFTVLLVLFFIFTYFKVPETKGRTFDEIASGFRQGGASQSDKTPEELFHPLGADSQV
Consider `COc1cc2c(cc1OC)CN(c1cc(N)c3cc(OC)c(OC)cc3n1)CC2`, for which the inhibition came out at 1.34%. Regarding `CCCCSc1ccc2nc(-c3c[nH]c4ccc(C#N)cc34)cn2c1`, the inhibition was -0.49%.

Regarding `O=C(NCC1CCCCC1)c1cc(=O)c2ccccc2o1`, the inhibition came to 8.02%. As for `CCCC(=O)NC(c1cccs1)c1cc(Cl)c2cccnc2c1O` (stereo not given), the inhibition stood at 0.53%. On to `Cc1cc2ccc(-c3cccc(CN)c3)cc2nc1N`, for which the inhibition stood at 0.93%. Next, `COc1cccc(C(=O)Nc2nonc2-c2ccc(OC)c(OC)c2)c1`: 2.16%.

As for `Cc1cccc2nc(-c3cccc(-c4cccc(CNCCN5CCNCC5)c4)c3)[nH]c12`, the inhibition came to 0.34%. As for `N=c1[nH]c2cccc3ccc4cccc1c4c32`, the figure is 9.96%; as for `COCCNCc1ccc(-c2cccc(CNC3CCN(Cc4ccccc4)CC3)c2)cc1`, 4%. Next, `CC(C)Sc1nc2c(c(=O)n1Cc1ccco1)C1(CCCCC1)Cc1ccccc1-2`: 2.09%; `COc1ccc(CC(=O)NC(CCCN2CCC(c3ccccc3)CC2)c2ccc(Cl)c(Cl)c2)cc1OC` (stereo not given): 1.29%; `CCc1cn2c3c(cc(C(=O)N[C@@H](Cc4ccccc4)[C@H](O)CNCc4ccccc4C)cc13)N(C)S(=O)(=O)CC2`: 3.43%. `O=C(CCCCCNC(=O)c1ccc(O)c(-c2ccc(Cl)c(Cl)c2)c1)NCc1cccc2ccccc12`: the inhibition worked out at 2.63%.

Turning to `CC(C)CNC(=O)CN1C(=O)C(c2ccccc2)(c2ccccc2)N=C1N`, the inhibition stood at 4.76%. In the case of `Cc1c(C)c2c(c(C)c1O)CC[C@](C)(C(=O)N1CCC(CCN3CCC(c4c[nH]c5ccccc45)CC3)CC1)O2`, the inhibition came out at 0.17%.

For `CCOc1cc(Br)c(C(C)NC(=O)c2cccc(OC)c2)cc1OCC` (stereo not given), the inhibition turned out to be 0.82%. As for `C(=Cc1ccccc1)C=NN=c1cc[nH]c2ccccc12`, the figure is -0.05%; as for `CC(C)Oc1cc(-c2ccc(S(C)(=O)=O)cc2)nc(N(Cc2cccc(F)c2F)Cc2cccc(F)c2F)n1`, -1.85%. As to `Cc1cccc(C(=O)Nc2ccnc(N3CCC(N(C)Cc4ccccc4)CC3)c2)c1`, the inhibition is -1.46%. In the case of `O=C(NC(=S)NCc1ccncc1)c1ccccc1`, the inhibition stood at 2.06%.

`Nc1nc(N)c2c(ccc3c2ccn3Cc2ccc3c(c2)OCO3)n1`: the inhibition was 97.8%.

For `Nc1cccc(CNCc2ccc(-c3ccc(-c4nc5cc(F)ccc5[nH]4)s3)cc2)c1`, the inhibition is -2.38%. As for `CC1CCCN(C(=O)C(C)Nc2cc(Cl)ccc2N2CCOCC2)C1` (stereo not given), the figure is 1.2%. Regarding `Nc1nc(N)c2c(ccc3c2ccn3CCCF)n1`, the inhibition came out at 1.79%. As for `Clc1ccc2c(N3CCN(CCN4CCN(c5ccnc6cc(Cl)ccc56)CC4)CC3)ccnc2c1`, the inhibition is 0.09%. For `CN(CCN)Cc1ccc(-c2ccc(-c3nc4cc(C(F)(F)F)ccc4[nH]3)s2)cc1`, the inhibition came to 15.1%. For the compound `CCN1CCN(c2cc(C)c3cc(NC(=O)c4ccc([N+](=O)[O-])c(C)c4)ccc3n2)CC1`, the inhibition worked out at 3.68%. `Cc1nc(-c2cccc(Nc3nccc(NCC(O)c4ccccc4C)n3)c2)cs1` (stereo not given): the inhibition was found to be 2.79%. Turning to `CC(C)=CCc1c(-c2ccc(O)cc2O)oc2c3c(cc(O)c2c1=O)OC(C)(C)C=C3`, the inhibition worked out at 5.72%.

As for `O=C(/C=C/c1ccc(Cl)c(Cl)c1)NC1CCC(CN2CCC(Cc3c[nH]c4ccccc34)CC2)CC1` (stereo not given), the inhibition came out at 2.9%. With `CC(C)(CN)c1nc(-c2ccc(Cl)c(O)c2)c(-c2ccnc(N)n2)[nH]1`, the inhibition was -0.87%. With `CCCCCn1c(Sc2ccc(C#N)c([N+](=O)[O-])c2)nnc1-c1ccccc1`, the inhibition amounted to 8.41%.

In the case of `COc1cc2nc(N3CCC(CNC(=O)c4ccc(-c5ccc(C(=O)N(C)C)cc5OCCO)cc4)CC3)nc(N)c2cc1OC`, the inhibition is -1.09%. Next, `CCOc1cc(CNCCCCCCNCc2cc(OCC)c(OCC)c3ccccc23)c2ccccc2c1OCC`: 58.6%. As to `O=C(N[C@H](CC1CCCCC1)C(=O)NC1CCCc2ccccc21)c1ccc(O)c(-c2cccc([N+](=O)[O-])c2)c1` (stereo not given in full), the inhibition was 1.2%.

Consider `CC(C)(CNC(=O)[C@H]1CCCN1)c1nc(-c2ccc(Cl)c(O)c2)c(-c2ccncc2)[nH]1`, for which the inhibition is 8.17%. For the compound `Nc1nccc(-c2ccc3c(-c4cccc(F)c4)cnc(N)c3c2)n1`, the inhibition is -0.44%. Turning to `CCNc1cc(C(=O)N[C@@H](Cc2ccccc2)[C@H](O)CNC(CC)c2cccc(Cl)c2)cc(N2CCCCS2(=O)=O)c1` (stereo not given in full), the inhibition came out at 4.81%. As for `O=C(NC(=O)c1ccccc1)NC1CCN(c2ccnc3cc(Cl)ccc23)C1` (stereo not given), the inhibition is -0.37%.

On to `O=C(O)c1ccc(-c2c[nH]c3ncc(-c4ccc(Cl)cc4)cc23)cc1`, for which the inhibition amounted to 0.12%.
